HP1b binding inh = HP1-beta chromodomain-methylated histone interaction inhibition; AID 540317; actives 0.56% (n = 390,000); P83916; Potency, µM (top dose mostly 114 µM), for inactives: top-dose activity change, negative = inhibition, actives largely listed as inhibitors; AlphaScreen HP1-beta / biotin-H3K9me3 peptide binding; note: nearly all actives have a fitted effect of over 70% in size
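HP1-beta protein (50 nM final) preincubated 30 min at room temperature with biotinylated H3(1-18)K9me3 peptide (50 nM) in PBS pH 7.4, 0.01% Tween-20, then compound added for 30 min. AlphaScreen streptavidin donor/nickel chelate acceptor beads (10 ug/mL final), 30 min dark, luminescence read.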
JMJD2A Tudor = inhibitors of human JMJD2A Tudor domain. AlphaScreen JMJD2A-Tudor / H3K4me3 peptide binding. Potency, µM (top dose mostly 114 µM), for the others: at the highest dose activity change, negative = inhibition, hits mostly inhibitors. actives 4.4% (n = 390,000). AID 504339; note: % is set by controls: 0 for no effect and ±100 for the full control effect; nearly all actives have a fitted effect of over 50% in size
G9a inh = inhibitors of human histone lysine methyltransferase G9a | Q96KQ7 | Potency, µM (titrated, usually from 102 µM), without a hit: at the highest dose activity, negative = inhibition, usual class: inhibitors | AID 504332 | G9a H3K9 monomethylation, AlphaScreen, 2 h | actives 8.8% (n = 350,000); note: % is set by controls: 0 for no effect and ±100 for the full control effect; nearly all actives have a fitted effect of over 75% in size
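Chemiluminescent proximity detection of H3K9 monomethylation, read after 10 min bead incubation in the dark. Reaction: 20 nM G9a, 500 nM biotin-H3K9 peptide, 20 uM SAM cofactor, 2 h, room temperature, following 15 min enzyme-compound preincubation.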
L3MBTL1 block = inhibitors of human L3MBTL1; Q9Y468; AlphaScreen L3MBTL1–H3K9me1 peptide binding; Potency, µM (titrated, usually from 57.1 µM), for the others: top-dose activity, negative = inhibition, actives largely listed as inhibitors; actives 0.66% (n = 230,000); AID 485360; note: % is set by controls: 0 for no effect and ±100 for the full control effect; nearly all actives have a fitted effect of over 60% in size
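First, the protein-peptide complex forms for 30 min at room temperature (L3MBTL1 50 nM, biotinylated H3K9me1 peptide 75 nM). Next, compounds are pin-transferred and incubated 30 min. Finally, AlphaScreen beads are added and read after 30 min.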
BAZ2B block = inhibitors of human BAZ2B bromodomain; actives 4.4% (n = 360,000); Q9UIF8; AlphaScreen BAZ2B-H3K14Ac peptide displacement; Potency, µM (highest dose often 114 µM), for the others: at the top dose activity change, negative = inhibition, actives largely listed as inhibitors; note: % is set by controls: 0 for no effect and ±100 for the full control effect; nearly all actives have a fitted effect of over 60% in size
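BAZ2B 50 nM plus b-H3(5-23)K14Ac 50 nM, PBS pH 7.4/0.01% Tween-20, 30 min RT; compound added (max 110 uM), 30 min RT; streptavidin donor/Ni-chelate acceptor beads 10 ug/mL final, 20 min dark; AlphaScreen read.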
Sfp inh = inhibitors of Bacillus subtilis Sfp phosphopantetheinyl transferase | actives 3.5% (n = 310,000) | AID 1490 | Q9F4F7 | Biochemical Sfp PPTase activity, qHTS | Potency, µM, without a hit: largest response in the series, negative = inhibition, actives largely listed as inhibitors;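 note: the enzyme is Sfp with the accession as filed and its product quenches rhodamine fluorescence; 0% = enzyme reaction without inhibitor and -100% = no enzyme wells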
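Compounds were incubated with enzyme (final 15 nM) for 15 min at room temperature before substrate addition started the reaction. Fluorescence at 525 nm excitation, 598 nm emission was recorded immediately and after 30 minutes.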
* marks the source's active call; other numbers are inactive results; ? = inconclusive; nt = no result given; ! = not active in a repeat; [ ] = another dose, or the depositor's remark. Rows were chosen to be rich in hits. Some 12% of all compounds tested hit in one or more screens of this group. Calls come from the whole dose curve; as a rule, active = well fitted curve in the direction sought with a large enough effect; inconclusive = small, poorly fitted or top-dose-only effect, or another doubt; inactive = no such curve, though single readings can be large; an effect the other way counts as inactive or inconclusive. Potency is the fitted concentration of half-maximal effect.

SMILES	HP1b binding inh	JMJD2A Tudor	G9a inh	L3MBTL1 block	BAZ2B block	Sfp inh
COc1cccc(NC(=O)CCc2nnc3n(CC(C)C)c(=O)c4ccccc4n23)c1	19%	-13%	?	nt	2%	nt
CC(Oc1ccccc1)C(=O)Nc1nc(-c2ccncc2)cs1 (stereo not given)	31%	-10%	-9%[12.7 µM]	0%	3%	nt
CCOC(=O)Cc1ccc(NCc2ccc(Cl)cc2)cc1	9%	?	50µM*	nt	?	-15%
NC(N)=N/N=C(\N=Nc1ccccc1)c1cccc2cccnc12	3%	?	nt	nt	nt	nt
CC(=O)Nc1cccc(C(=O)/C=C/c2ccco2)c1	6%	-12%	14µM*	-6%	-2%	14µM*
COc1ccc(NC(=O)CN(C)C(=O)Cc2ccsc2)cc1	32%	-2%	12%[12.7 µM]	nt	0%	13%
Cc1ccc(S(=O)(=O)N/N=C/c2ccc(C(=O)O)cc2)cc1	72%	-5%	11µM*	10%	7%	-14%
COc1ccc(-n2c(SCC(=O)NCC3CCCO3)nc3c(c2=O)SC(C)C3)cc1 (stereo not given)	12%	-8%	nt	nt	-10%	5%
CC(C)Cc1nnc(NC(=O)CCC(=O)N2CCCCC2)s1	11%	-16%	?	nt	-2%[57.1 µM]	22%
CC(=O)OCC1OC(C#Cc2ccc(F)cc2F)C=CC1OC(C)=O (stereo not given)	nt	nt	nt	nt	nt	-5%
CCn1nc(C)c(CCN(C)C(=O)Nc2ccc(C)c(Cl)c2)c1C	8%	-3%	2%[59 µM]	nt	0%	nt
COc1ccc(S(=O)(=O)N2CN3CCN(C3)C2)cc1	56%	-17%	23%[59 µM]	-2%	9%[0.457 µM]	20%
Cc1ccc(CC(=O)Nc2nc3c(s2)CCCC3)cc1	10%	-26%	50µM*	nt	-33%	12%
O=C(Nc1ccccc1N1CCCCC1)c1ccc(-c2cccc(Cl)c2)o1	14%	2%	-1%[59 µM]	-8%	-21%	-21%
O=C(CSc1nc(-c2ccc(F)cc2)[nH]c1-c1ccccc1)NCC1CCCO1 (stereo not given)	17%	-26%	-47%[59 µM]	nt	?	nt
O=C(c1ccccc1F)N1CCN(c2ccc([N+](=O)[O-])cc2-n2cccc2)CC1	9%	?	nt	nt	22µM*	-12%
O=C(Nc1cccc(Cl)c1)Nc1cccc(Cl)c1	40%	18%	17%[59 µM]	8%	12%	-3%
CCn1c(SCC(=O)Nc2ccccc2C(=O)OC)nnc1-c1ccc(N)cc1	9%	-8%	45µM*	-5%	3%	7%
COc1ccc(C(=O)Nc2ccccc2)cc1S(=O)(=O)Nc1ccc(Br)cc1	9%	-14%	2%[59 µM]	nt	1%	nt
c1ccc(CNc2ncnc3ccc(-c4cccnc4)cc23)cc1	nt	nt	23%[0.501 µM]	nt	nt	27%
Cc1c(C(=O)Nc2ccc3c(c2)OCO3)oc2ccccc12	29%	-13%	-9%	nt	-3%	-6%
O=C(Nc1cc2ccc(O)cc2oc1=O)c1ccc(F)cc1	31%	-6%	3%[59 µM]	nt	-2%	nt
CC1=C(C#N)c2nc(N)c(C#N)c(C)c2/C1=C\c1ccc(C)cc1	nt	nt	-3%[0.501 µM]	-3%	?	35µM*
CC(=O)Nc1ccc(NC(=O)C(C)OC(=O)c2cccc(S(=O)(=O)N3CCCC3)c2)cc1 (stereo not given)	20%	-8%	40µM*	-9%	2%	nt
Cc1ccccc1N/N=C/c1sc(=O)n(Cc2cccc(C(=O)O)c2)c1Cl	-22%	10µM*	-136%[59 µM]	nt	45µM*	?
SMILES	HP1b binding inh	JMJD2A Tudor	G9a inh	L3MBTL1 block	BAZ2B block	Sfp inh
O=C(OCC(=O)N(Cc1ccccc1)Cc1ccccc1)c1ccccc1NCCO	72%	16%	40µM*	17%	6%	nt
O=C(O)c1ccc(N2C(=O)CC(N3CCN(c4cccc(C(F)(F)F)c4)CC3)C2=O)cc1 (stereo not given)	91%	-5%	40µM*	-2%	7%	12%
NC(=O)CC(NC(=O)c1ccc(Br)cc1)c1ccc(N2CCCCCC2)c([N+](=O)[O-])c1 (stereo not given)	-24%	?	45µM*	-20%	?	5%
COc1ccc(S(=O)(=O)N2CCCC2)c(Cl)c1Cl	19%	8%	7%	-24%	4%	10%
NS(=O)(=O)c1cccc(NC(=O)COC(=O)Cc2ccc(S(=O)(=O)N3CCCCC3)s2)c1	38%	-26%	45µM*	-2%	?	15%
CCN(CCCNC(=O)CN1N=C(c2ccc(OC)cc2)CCC1=O)c1cccc(C)c1	?	79µM*	11µM*	nt	40µM*	nt
COc1cc(NC(=O)NCCN2CCN(c3ccc(Cl)cc3)CC2)ccc1C	-19%	-33%	?	-20%	?	10%
O=C(O)CC(NCc1ccco1)C(=O)OCCCl (stereo not given)	-3%	28µM*	7.9µM*	12%	?	-46%
Cc1sc(NC(=O)CCCC(=O)O)c(C#N)c1C	18%	-3%	?	nt	-29%	8%
Cc1ccc(S(=O)(=O)Nc2cc(Cl)c(O)c3ncccc23)cc1	79µM*	22µM*	7.9µM*	nt	8.9µM*	-6%
O=C(O)CCCC[C@@H]1CCSS1	nt	nt	?	nt	nt	-5%
N#Cc1cccc(NC(=O)N2CC[C@@]3(CCCN(C(=O)c4ccncc4)C3)C2)c1	nt	nt	-6%[12.7 µM]	nt	nt	-6%
O=C(NNc1nc(=O)c2cccnc2s1)c1ccccc1O	-5%	50µM*	50µM*	nt	nt	20%
OCC1CCCCN1C(=S)NCc1ccco1 (stereo not given)	37%	-3%	nt	8%	1%	50µM*
CCOc1ccc(C(c2c(O)cc(C)n(CCOC)c2=O)N2CCN(c3ccccc3)CC2)cc1 (stereo not given)	11%[57 µM]	?	?	nt	1%	nt
Cc1cc2nc(-c3ccc(SCc4ccc(C(=O)O)cc4)nc3)[nH]c2cc1C	2%	?	32µM*	-3%	32µM*	22µM*
CCOC(=O)NC1(Nc2ccc(Cl)cn2)Oc2ccccc2O1	nt	nt	6.3µM*	11µM*	?	32µM*
N=C1/C(=C\c2ccc(SCc3ccco3)o2)C(=O)N=C2SC=NN12	0%	?	2%[59 µM]	-29%	?	79µM*
COc1ccc(C2C3=C(CCCC3=O)NC3=C2C(=O)c2ccccc23)cc1 (stereo not given)	?	50µM*	nt	-11%	35µM*	-13%

Screening results from PubChem BioAssay.
